According to PubChem BioAssay (EPA / NIEHS):
Results filed as inconclusive are left out. Active and inactive are the calls of the source. The calls were made as follows, unless noted: active = hit-call score of the fitted dose curve at least 0.9, where 1 is the maximum; inactive = score below 0.9.

How the values were obtained:
[1] = biological target: Glucocorticoid receptor (Homo sapiens) (UniProt P04150); test: ATG_GR_TRANS: Attagene TRANS-FACTORIAL HepG2 Assay for human Glucocorticoid Receptor (GR) (AID 2282978; active = hit-call score of the fitted dose curve at least 0.9, where 1 is the maximum;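 also: activators score as hits since higher reporter transcript over DMSO is fitted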); settings: HepG2 Attagene TRANS GR reporter, mRNA transcription
In short: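 Exogenous NR-GAL4 fusion activity was assessed through induced GAL4-UAS reporter transcripts in transfected human HepG2 cells, quantified after 24 h by RT-PCR and fluorescent capillary electrophoresis with DMSO as baseline.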

[2] = biological target: Bile acid receptor (Homo sapiens) (UniProt Q96RI1); test: ATG_FXR_TRANS: Attagene TRANS-FACTORIAL HepG2 Assay for Farnesoid X Receptor (FXR) (AID 2282979; active = hit-call score of the fitted dose curve at least 0.9, where 1 is the maximum;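 also: hits raise reporter mRNA above DMSO so AC50 marks FXR activation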); settings: HepG2 Attagene TRANS FXR-GAL4 reporter transcription
In short: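 Read-out: fluorescent reporter transcripts quantified by capillary electrophoresis after RT-PCR of total RNA. Source cells were HepG2 transiently carrying chimeric NR-GAL4 plus GAL4-UAS reporter units, dosed 24 h. Activity fitted upward relative to DMSO baseline.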

[3] = biological target: Oxysterols receptor LXR-alpha (Homo sapiens) (UniProt Q13133); test: ATG_LXRa_TRANS: Attagene TRANS-FACTORIAL HepG2 Assay for human Liver X Receptor alpha (LXRa) (AID 2282980; active = hit-call score of the fitted dose curve at least 0.9, where 1 is the maximum); settings: HepG2 Attagene TRANS reporter, LXRa transactivation
In short: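 Read-out: reporter transcript levels by RT-PCR plus capillary electrophoresis, fluorescence intensity. Transiently transfected HepG2, exogenous NR-GAL4 chimera, GAL4-UAS reporters; 24 h compound exposure. Activity = increase over DMSO negative control.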

[4] = ATG_M_06_TRANS: Attagene TRANS-FACTORIAL HepG2 Assay for M06 Transcription Factor (Internal Marker) (AID 2282983; active = hit-call score of the fitted dose curve at least 0.9, where 1 is the maximum); settings: HepG2 Attagene TRANS M06 internal marker reporter
In short: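 Read-out: fluorescent reporter cDNA fragments resolved by capillary electrophoresis after RT-PCR and HpaI cut. Source cells were HepG2 carrying transfected multi-reporter GAL4 constructs, dosed 24 h. Increase over DMSO control analysed.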

[5] = biological target: Transcriptional activator Myb (Homo sapiens) (UniProt P10242); test: ATG_Myb_CIS: Attagene CIS-FACTORIAL HepG2 Assay for human Myeloblastosis (Myb) Proto-Oncogene Transcription Factor (AID 2282986); settings: HepG2 Attagene CIS-FACTORIAL Myb reporter transcription; actives raise or lower the signal
In short: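 In this HepG2 transient-transfection format, cis-regulated reporter mRNA is quantified 24 h post-dosing by RT-PCR with capillary electrophoresis, fitted bidirectionally to DMSO baseline.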

[6] = biological target: Nuclear respiratory factor 1 (Homo sapiens) (UniProt Q16656); test: ATG_NRF1_CIS: Attagene CIS-FACTORIAL HepG2 Assay for human Nuclear Respiratory Factor 1 (NRF1) Orphan Gene (AID 2282987); settings: HepG2 NRF1 cis-element reporter, Attagene multiplex; actives raise or lower the signal
In short: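 Using DMSO as baseline, gain- or loss-of-signal was fitted for reporter mRNA levels in HepG2 cells transiently transfected with cis-regulated reporter units. Samples were taken 24 h after dosing and read by RT-PCR with capillary electrophoresis.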

[7] = ATG_NFI_CIS: Attagene CIS-FACTORIAL HepG2 Assay for human Nuclear Factor I (NFI) (AID 2282989); settings: HepG2 cis-regulatory reporter, NFI response element transcription; actives raise or lower the signal
In short: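 Reporter transcription driven by endogenous transcription factors in HepG2 cells; 24 h treatment. Quantitation by labelled RT-PCR fragments on capillary electrophoresis, gain- or loss-of-signal relative to DMSO.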

[8] = biological target: Myc proto-oncogene protein (Homo sapiens) (UniProt P01106); test: ATG_Myc_CIS: Attagene CIS-FACTORIAL HepG2 Assay for human Myelocytomatosis (Myc) Proto-Oncogene Transcription Factor (AID 2282990); settings: HepG2, Attagene cis-reporter transcription factor activity; actives raise or lower the signal
In short: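 Multiplexed cis-reporter transcription in HepG2 cells after 24 h chemical treatment. Reporter mRNA measured by RT-PCR and capillary electrophoresis fluorescence; activity fitted bidirectionally against DMSO control.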

[9] = ATG_NF_kB_CIS: Attagene CIS-FACTORIAL HepG2 Assay for human Nuclear Factor Kappa B (NF-kB) (AID 2282991); settings: HepG2 Attagene cis-factorial NF-kB reporter mRNA; actives raise or lower the signal
In short: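 Endpoint from a 52-component multiplexed HepG2 reporter panel: cis-regulated transcription units transiently transfected, 24 h dosing, reporter mRNA quantified by RT-PCR and capillary electrophoresis, scored as increase or decrease against DMSO.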

[10] = ATG_NRF2_ARE_CIS: Attagene CIS-FACTORIAL HepG2 Assay for human Nuclear Factor Erythroid 2 Related Factor 2 (NFR2) response to Antioxidant Response Elements (ARE) (AID 2282992); settings: HepG2 Attagene ARE/NRF2 reporter, transcription factor activity; actives raise or lower the signal
In short: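 Readout: reporter mRNA quantified by RT-PCR plus FAM-labelled primer extension, HpaI digestion and capillary electrophoresis, 24 h after dosing transfected HepG2 cells. Gain or loss of signal is fitted bidirectionally against DMSO baseline.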

[11] = ATG_Oct_MLP_CIS: Attagene CIS-FACTORIAL HepG2 Assay for human Octamer-Binding Transcription Factor (Oct) (AID 2282993); settings: HepG2 Attagene cis-factorial Oct reporter, mRNA; actives raise or lower the signal
In short: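 Transfected HepG2 cells, 24 h treatment. Reporter mRNA quantified by RT-PCR–capillary electrophoresis; bidirectional fitting against DMSO.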

[12] = biological target: Cellular tumor antigen p53 (Homo sapiens) (UniProt P04637); test: ATG_p53_CIS: Attagene CIS-FACTORIAL HepG2 Assay for human p53 Transcription Factor (AID 2282994); settings: HepG2 p53 cis-element reporter, Attagene mRNA; actives raise or lower the signal
In short: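 Read-out: reporter mRNA by RT-PCR plus capillary electrophoresis with fluorescence detection. Human HepG2 liver cells carried transfected multi-reporter cis-element constructs, dosed 24 h. Gain or loss of signal fitted bidirectionally against DMSO control.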

[13] = biological target: Estrogen-related receptor gamma (Homo sapiens) (UniProt P62508); test: ATG_ERRg_TRANS: Attagene TRANS-FACTORIAL HepG2 Assay for human Estrogen-Related Receptor gamma (ERRg) (AID 2282977; active = hit-call score of the fitted dose curve at least 0.9, where 1 is the maximum;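 also: hits increase reporter signal over DMSO so potencies reflect activators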); settings: HepG2 Attagene TRANS reporter, ERRg transactivation
In short: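 Exogenous NR-Gal4 chimera activity measured as reporter transcript induction after 24 h in transiently transfected HepG2 cells. RNA reverse-transcribed, PCR-amplified, 6-FAM-labelled and resolved by capillary electrophoresis; increase over DMSO baseline.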

[14] = biological target: Oxysterols receptor LXR-beta (Homo sapiens) (UniProt P55055); test: ATG_LXRb_TRANS: Attagene TRANS-FACTORIAL HepG2 Assay for human Liver X Receptor beta (LXRb) (AID 2282981; active = hit-call score of the fitted dose curve at least 0.9, where 1 is the maximum); settings: HepG2 Attagene TRANS GAL4-LXRb reporter, mRNA
In short: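 Measures induction of a Gal4-driven reporter transcript in HepG2 cells expressing an exogenous LXRb-Gal4 fusion. Cells are exposed to compound for 24 h before RNA isolation and RT-PCR with capillary electrophoresis detection.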

[15] = biological target: Hepatocyte nuclear factor 4-alpha (Homo sapiens) (UniProt P41235); test: ATG_HNF4a_TRANS: Attagene TRANS-FACTORIAL HepG2 Assay for human Hepatocyte Nuclear Factor 4 alpha (HNF4a) (AID 2282982; active = hit-call score of the fitted dose curve at least 0.9, where 1 is the maximum); settings: HepG2 HNF4a transactivation reporter, mRNA readout
In short: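 In this trans-factorial format, a chimeric HNF4a-GAL4 fusion drives a GAL4-UAS reporter in transfected HepG2 liver cells. After 24 h treatment, reporter mRNA induction is measured by RT-PCR with capillary electrophoresis, relative to DMSO.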

[16] = biological target: Nuclear receptor subfamily 4 group A member 2 (Homo sapiens) (UniProt P43354); test: ATG_NURR1_TRANS: Attagene TRANS-FACTORIAL HepG2 Assay for human Nuclear Receptor Related Protein 1 (NURR1) (AID 2282985; active = hit-call score of the fitted dose curve at least 0.9, where 1 is the maximum); settings: HepG2 Attagene TRANS reporter, mRNA readout
In short: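 Chimeric NR-Gal4 fusion activity measured in HepG2 after 24 h treatment. Reporter transcripts detected by RT-PCR and capillary electrophoresis fluorescence; positive-direction curve fitting against DMSO.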

[17] = ATG_M_32_TRANS: Attagene TRANS-FACTORIAL HepG2 Assay for M32 Transcription Factor (Internal Marker) (AID 2282984; active = hit-call score of the fitted dose curve at least 0.9, where 1 is the maximum;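 also: transcript level of a background control reporter unit measured by RT-PCR and capillary electrophoresis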); settings: HepG2 Attagene TRANS M32 internal marker reporter
In short: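 After 24 h dosing of transfected HepG2 cells, total RNA was reverse-transcribed, reporter sequences PCR-amplified, 6-FAM labelled by primer extension and HpaI-digested before capillary electrophoresis. Signal increase over DMSO was fitted.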

[18] = BSK_3C_TissueFactor: BioMAP Diversity Plus: 3C Assay for Tissue Factor Biomarker Activity (AID 2282997); settings: BioMAP 3C HUVEC, tissue factor biomarker readout; actives raise or lower the signal
In short: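 HUVEC, 3C system, 24 h post-dose; Tissue Factor by ELISA; bidirectional fit vs DMSO baseline.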

[19] = BSK_3C_uPAR: BioMAP Diversity Plus: 3C Assay for Urokinase-type plasminogen activator receptor (uPAR) Biomarker Activity (AID 2282998); settings: BioMAP 3C HUVEC, uPAR biomarker ELISA; actives raise or lower the signal
In short: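 Readout: ELISA for surface uPAR. System: human umbilical vein endothelial primary cells, 24 h after chemical exposure. Analysis: bidirectional fit, DMSO baseline.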

[20] = BSK_3C_VCAM1: BioMAP Diversity Plus: 3C Assay for Vascular cell adhesion molecule 1 (VCAM1) Biomarker Activity (AID 2282999); settings: BioMAP 3C HUVEC, VCAM1 ELISA, cytokine-stimulated; actives raise or lower the signal
In short: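 Vascular primary endothelium (human umbilical vein) was exposed to chemicals and assayed 24 h later. VCAM-1 levels came from ELISA, with DMSO serving as baseline for bidirectional fitting.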

Measured: AC50

Sequence of Nuclear respiratory factor 1 (Homo sapiens) (Q16656 whole entry, looked up): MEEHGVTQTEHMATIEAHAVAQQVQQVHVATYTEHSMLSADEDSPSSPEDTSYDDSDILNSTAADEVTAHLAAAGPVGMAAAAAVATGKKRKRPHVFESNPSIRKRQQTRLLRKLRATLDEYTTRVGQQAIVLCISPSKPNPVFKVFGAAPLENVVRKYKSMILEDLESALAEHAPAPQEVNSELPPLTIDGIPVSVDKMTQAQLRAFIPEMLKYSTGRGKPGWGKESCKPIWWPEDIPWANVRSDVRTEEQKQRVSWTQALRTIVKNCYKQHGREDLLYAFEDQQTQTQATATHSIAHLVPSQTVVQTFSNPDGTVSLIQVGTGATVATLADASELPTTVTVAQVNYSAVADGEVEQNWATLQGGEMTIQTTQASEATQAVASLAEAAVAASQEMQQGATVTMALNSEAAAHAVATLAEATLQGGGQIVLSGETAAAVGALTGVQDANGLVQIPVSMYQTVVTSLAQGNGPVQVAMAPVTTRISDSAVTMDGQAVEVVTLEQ
Sequence of Transcriptional activator Myb (Homo sapiens) (P10242 whole entry, looked up): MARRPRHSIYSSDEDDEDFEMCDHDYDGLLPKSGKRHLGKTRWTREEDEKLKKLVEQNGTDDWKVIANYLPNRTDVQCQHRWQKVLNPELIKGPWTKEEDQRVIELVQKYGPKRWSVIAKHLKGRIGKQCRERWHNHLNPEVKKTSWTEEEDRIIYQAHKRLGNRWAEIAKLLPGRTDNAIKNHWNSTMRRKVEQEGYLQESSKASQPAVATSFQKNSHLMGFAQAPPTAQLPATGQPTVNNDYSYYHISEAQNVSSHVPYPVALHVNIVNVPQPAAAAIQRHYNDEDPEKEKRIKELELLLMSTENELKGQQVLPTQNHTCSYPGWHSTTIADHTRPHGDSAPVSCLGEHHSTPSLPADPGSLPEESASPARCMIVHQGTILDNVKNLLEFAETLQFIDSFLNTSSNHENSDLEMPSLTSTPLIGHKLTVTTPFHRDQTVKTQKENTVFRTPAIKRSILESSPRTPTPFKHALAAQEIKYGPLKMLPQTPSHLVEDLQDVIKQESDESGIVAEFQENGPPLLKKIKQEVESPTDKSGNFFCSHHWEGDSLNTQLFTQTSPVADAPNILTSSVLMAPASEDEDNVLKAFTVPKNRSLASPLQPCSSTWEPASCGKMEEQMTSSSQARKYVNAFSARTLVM
Sequence of Oxysterols receptor LXR-beta (Homo sapiens) (P55055 whole entry, looked up, the tested form may be a part): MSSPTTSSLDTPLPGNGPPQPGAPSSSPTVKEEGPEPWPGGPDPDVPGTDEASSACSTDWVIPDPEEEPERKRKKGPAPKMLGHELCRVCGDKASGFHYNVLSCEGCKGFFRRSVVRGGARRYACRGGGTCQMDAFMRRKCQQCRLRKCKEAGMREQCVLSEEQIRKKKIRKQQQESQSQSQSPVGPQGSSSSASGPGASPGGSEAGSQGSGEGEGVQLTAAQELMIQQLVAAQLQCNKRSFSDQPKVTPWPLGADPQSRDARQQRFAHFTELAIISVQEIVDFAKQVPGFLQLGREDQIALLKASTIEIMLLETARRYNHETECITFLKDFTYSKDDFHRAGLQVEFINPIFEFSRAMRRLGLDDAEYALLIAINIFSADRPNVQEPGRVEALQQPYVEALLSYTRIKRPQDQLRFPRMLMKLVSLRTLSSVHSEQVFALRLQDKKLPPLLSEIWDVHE
Sequence of Bile acid receptor (Homo sapiens) (Q96RI1 whole entry, looked up, the tested form may be a part): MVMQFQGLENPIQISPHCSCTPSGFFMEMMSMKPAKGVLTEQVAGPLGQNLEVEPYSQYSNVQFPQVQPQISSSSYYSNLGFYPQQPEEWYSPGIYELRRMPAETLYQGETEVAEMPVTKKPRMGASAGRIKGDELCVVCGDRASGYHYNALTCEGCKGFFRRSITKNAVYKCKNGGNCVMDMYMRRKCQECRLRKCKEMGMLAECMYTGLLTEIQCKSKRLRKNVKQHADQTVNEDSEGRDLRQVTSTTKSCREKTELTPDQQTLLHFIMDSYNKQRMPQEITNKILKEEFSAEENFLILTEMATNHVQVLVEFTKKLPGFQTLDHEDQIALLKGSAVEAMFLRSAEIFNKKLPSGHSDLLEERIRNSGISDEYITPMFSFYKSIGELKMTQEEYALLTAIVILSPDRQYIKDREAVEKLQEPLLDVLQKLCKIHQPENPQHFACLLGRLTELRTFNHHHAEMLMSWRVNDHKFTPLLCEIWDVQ
Sequence of Estrogen-related receptor gamma (Homo sapiens) (P62508 whole entry, looked up, the tested form may be a part): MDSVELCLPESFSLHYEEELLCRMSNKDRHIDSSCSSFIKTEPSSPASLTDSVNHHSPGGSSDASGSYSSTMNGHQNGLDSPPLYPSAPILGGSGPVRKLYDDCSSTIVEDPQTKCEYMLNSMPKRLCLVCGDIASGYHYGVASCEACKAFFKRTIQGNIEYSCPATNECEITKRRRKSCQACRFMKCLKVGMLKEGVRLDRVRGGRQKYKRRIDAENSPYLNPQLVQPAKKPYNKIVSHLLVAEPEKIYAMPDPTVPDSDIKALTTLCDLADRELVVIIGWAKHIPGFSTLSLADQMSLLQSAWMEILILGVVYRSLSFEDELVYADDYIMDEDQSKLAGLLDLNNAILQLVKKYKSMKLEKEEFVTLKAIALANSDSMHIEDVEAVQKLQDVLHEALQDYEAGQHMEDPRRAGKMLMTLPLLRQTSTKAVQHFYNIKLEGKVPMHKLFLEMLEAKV
Sequence of Cellular tumor antigen p53 (Homo sapiens) (P04637 whole entry, looked up): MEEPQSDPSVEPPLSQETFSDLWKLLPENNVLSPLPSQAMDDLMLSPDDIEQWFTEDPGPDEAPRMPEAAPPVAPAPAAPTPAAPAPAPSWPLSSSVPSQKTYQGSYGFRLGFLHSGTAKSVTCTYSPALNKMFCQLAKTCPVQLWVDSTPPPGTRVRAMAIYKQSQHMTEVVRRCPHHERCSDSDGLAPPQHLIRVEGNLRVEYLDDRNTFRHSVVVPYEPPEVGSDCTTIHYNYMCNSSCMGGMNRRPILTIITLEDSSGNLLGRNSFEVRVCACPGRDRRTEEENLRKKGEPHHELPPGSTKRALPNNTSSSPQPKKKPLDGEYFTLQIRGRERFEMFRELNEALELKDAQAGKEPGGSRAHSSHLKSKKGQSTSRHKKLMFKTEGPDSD
Sequence of Myc proto-oncogene protein (Homo sapiens) (P01106 whole entry, looked up): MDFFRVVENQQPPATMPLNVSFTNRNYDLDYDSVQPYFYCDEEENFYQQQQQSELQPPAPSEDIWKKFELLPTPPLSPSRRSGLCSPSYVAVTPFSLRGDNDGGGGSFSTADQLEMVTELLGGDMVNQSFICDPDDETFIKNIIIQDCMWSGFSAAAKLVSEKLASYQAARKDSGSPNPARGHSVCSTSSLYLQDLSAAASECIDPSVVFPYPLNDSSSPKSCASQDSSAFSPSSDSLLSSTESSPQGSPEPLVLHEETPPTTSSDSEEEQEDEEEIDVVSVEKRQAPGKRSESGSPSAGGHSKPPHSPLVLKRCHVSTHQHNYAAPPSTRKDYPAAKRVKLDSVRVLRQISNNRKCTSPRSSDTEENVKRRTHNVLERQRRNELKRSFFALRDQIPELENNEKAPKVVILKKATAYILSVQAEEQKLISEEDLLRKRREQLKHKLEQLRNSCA
Sequence of Nuclear receptor subfamily 4 group A member 2 (Homo sapiens) (P43354 whole entry, looked up, the tested form may be a part): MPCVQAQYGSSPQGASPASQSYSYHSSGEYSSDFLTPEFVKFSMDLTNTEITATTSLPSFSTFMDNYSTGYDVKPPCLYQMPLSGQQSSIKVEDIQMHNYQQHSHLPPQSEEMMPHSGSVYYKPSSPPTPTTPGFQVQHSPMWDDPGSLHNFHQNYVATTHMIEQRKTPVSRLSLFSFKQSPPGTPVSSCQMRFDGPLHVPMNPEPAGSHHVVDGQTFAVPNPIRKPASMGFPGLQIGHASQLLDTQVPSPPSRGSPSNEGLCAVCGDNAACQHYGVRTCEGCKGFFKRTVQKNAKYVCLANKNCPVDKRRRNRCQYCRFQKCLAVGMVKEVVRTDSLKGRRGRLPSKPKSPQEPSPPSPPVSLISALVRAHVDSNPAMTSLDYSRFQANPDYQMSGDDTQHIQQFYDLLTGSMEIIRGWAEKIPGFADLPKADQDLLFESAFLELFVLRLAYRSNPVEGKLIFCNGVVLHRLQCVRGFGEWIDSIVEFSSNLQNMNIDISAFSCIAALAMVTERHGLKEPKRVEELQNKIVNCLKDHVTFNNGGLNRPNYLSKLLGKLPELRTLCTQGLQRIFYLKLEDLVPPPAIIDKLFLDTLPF
Sequence of Oxysterols receptor LXR-alpha (Homo sapiens) (Q13133 whole entry, looked up, the tested form may be a part): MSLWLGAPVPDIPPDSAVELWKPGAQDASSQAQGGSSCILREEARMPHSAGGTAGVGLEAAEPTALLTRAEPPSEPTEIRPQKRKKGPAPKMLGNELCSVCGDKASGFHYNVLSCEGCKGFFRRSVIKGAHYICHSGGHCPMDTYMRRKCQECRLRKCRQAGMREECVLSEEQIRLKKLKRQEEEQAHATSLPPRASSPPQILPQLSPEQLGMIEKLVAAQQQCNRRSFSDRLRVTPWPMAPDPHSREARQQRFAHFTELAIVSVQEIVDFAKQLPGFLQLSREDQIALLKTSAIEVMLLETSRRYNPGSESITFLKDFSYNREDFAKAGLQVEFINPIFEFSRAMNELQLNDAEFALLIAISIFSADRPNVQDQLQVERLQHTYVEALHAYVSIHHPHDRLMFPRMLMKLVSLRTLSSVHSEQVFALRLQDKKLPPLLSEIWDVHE
Sequence of Hepatocyte nuclear factor 4-alpha (Homo sapiens) (P41235 whole entry, looked up, the tested form may be a part): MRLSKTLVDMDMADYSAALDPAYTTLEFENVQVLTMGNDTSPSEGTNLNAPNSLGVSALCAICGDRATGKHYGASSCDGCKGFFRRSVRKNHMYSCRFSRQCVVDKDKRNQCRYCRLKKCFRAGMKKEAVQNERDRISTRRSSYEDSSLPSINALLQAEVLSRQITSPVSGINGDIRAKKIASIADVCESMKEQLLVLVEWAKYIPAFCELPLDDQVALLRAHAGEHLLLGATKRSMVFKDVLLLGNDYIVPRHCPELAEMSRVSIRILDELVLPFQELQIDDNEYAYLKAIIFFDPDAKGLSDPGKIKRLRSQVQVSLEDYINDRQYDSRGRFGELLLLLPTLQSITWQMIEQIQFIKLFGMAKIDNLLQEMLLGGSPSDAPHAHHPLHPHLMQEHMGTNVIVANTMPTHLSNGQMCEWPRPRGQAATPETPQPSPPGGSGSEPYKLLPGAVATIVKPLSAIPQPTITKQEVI

CCc1cccc(CC)c1
not listed: [13] | [14] | [15] | [16] | [17] | [18] | [19] | [20]
inactive: all other assays above

CC(C)c1ccc2ncccc2c1
inactive: [13] | [2] | [4] | [5] | [6] | [7] | [8] | [9] | [11]
active: [10] 64.6 µM

CN1CCN(C)CC1
not listed: [3] | [4] | [9] | [13] | [17] | [18] | [19] | [20]
inactive: all other assays above

CCC(C)c1ccccc1 (stereo unspecified)
not listed: [7] | [13] | [16] | [18] | [19] | [20]
inactive: all other assays above

C=CCCCCCCCCC=O
not listed: [1] | [2] | [3] | [14]
inactive: all other assays above

CCCCCCCC(=O)OCC
inactive: [13] | [2] | [14] | [16] | [5] | [6] | [8] | [9] | [10] | [11] | [12]

Cn1cccc1
active: [7] 26.2 µM | [10] 29.5 µM
inactive: [13] | [3] | [15] | [5] | [6] | [8] | [11] | [12]

CC(C)=CCl
not listed: [3] | [13] | [17] | [18] | [19] | [20]
inactive: all other assays above

CC(=O)CCC=C(C)C
inactive: [13] | [3] | [4] | [5] | [6] | [8] | [9] | [10] | [11] | [12]

O=C1CCCN1C1CCCCC1
inactive: [13] | [2] | [5] | [6] | [8] | [9] | [10] | [11]

COc1ccc(C(=O)c2ccccc2)c(O)c1
active: [9] 168 µM | [10] 100 µM
not listed: [3] | [13] | [15]
inactive: all other assays above

CCCCCCCCCCCCC
not listed: [3] | [13] | [18] | [19] | [20]
inactive: all other assays above

O=C(Nc1ccccc1)c1cc(Cl)ccc1O
active: [7] 5.49 µM | [10] 2.35 µM | [11] 15.1 µM
not listed: [4] | [9] | [13] | [16] | [18] | [19] | [20]
inactive: all other assays above

COC(=O)c1ccc(C(=O)OC)c(C(=O)OC)c1
not listed: [1] | [2] | [9] | [12] | [18] | [19] | [20]
inactive: all other assays above

c1ccc2sc(SSN3CCOCC3)nc2c1
active: [6] 100 µM | [7] 75 µM | [8] 76.3 µM | [10] 48.8 µM | [11] 100 µM | [18] 9.51 µM | [19] 4.34 µM | [20] 8.13 µM
not listed: [1] | [2] | [9] | [12]
inactive: all other assays above

CC(C)[N+](C)(CCOC(=O)C1c2ccccc2Oc2ccccc21)C(C)C
not listed: [3] | [4] | [13] | [15] | [16] | [17]
inactive: all other assays above

CCCCCCCCCC(C)=O
inactive: [1] | [3] | [14] | [17] | [16] | [5] | [9] | [10] | [11] | [12]

CCCC1CCCC(=O)O1 (stereo unspecified)
inactive: [1] | [3] | [14] | [17] | [5] | [6] | [7] | [9] | [10] | [11] | [12]

[Cl][Eu]([Cl])[Cl]
inactive: [1] | [2] | [4] | [5] | [6] | [8] | [9] | [10] | [11] | [12]

CC/C=C\C/C=C\C/C=C\CCCCCCCC(=O)OC
active: [9] 32.4 µM | [10] 48.1 µM | [11] 135 µM | [18] 13.5 µM | [19] 31.6 µM | [20] 14.2 µM
inactive: [1] | [2] | [15] | [16] | [5] | [6] | [8] | [12]

Nc1nc(N)nc(-c2ccccc2)n1
not listed: [2] | [8] | [12] | [13]
inactive: all other assays above
